Assay results as given in the supplement of paper PMC8728848.
About 410 targets per protein were measured; listed, in parts, are those with the strongest signals and a random draw of the rest.

Legend:
Experiment in all cases: glycan array binding signal (z-score within array); higher = stronger binding
Conditions in all cases: glycan notation: IUPAC condensed, linker removed; mutation: F63H
[1] = target: Gal3S(b1-3)[Fuc(a1-4)]GlcNAc
Procedure, shortened: (§1)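 The binding signal is a Z-score computed within each array and averaged over linkers. Arrays of the same protein sequence at different concentrations or buffers were also averaged together. Data originate from 3228 arrays in the Consortium for Functional Glycomics database, kept only where the protein sequence was available.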

[2] = target: Gal4S(b1-4)GlcNAc
Procedure, shortened: as §1

[3] = target: GalNAc(b1-3)GlcNAc
Procedure, shortened: as §1

[4] = target: Glc(a1-6)Glc(a1-6)Glc(a1-6)Glc
Procedure, shortened: as §1

[5] = target: GlcA(b1-6)Gal
Procedure, shortened: as §1

[6] = target: GlcA3S(b1-3)Gal(b1-4)GlcNAc(b1-2)Man
Procedure, shortened: as §1

[7] = target: GlcA3S(b1-3)Gal(b1-4)GlcNAc(b1-3)Gal(b1-4)Glc
Procedure, shortened: as §1

[8] = target: GlcNAc(a1-4)Gal(b1-4)GlcNAc(b1-3)Gal(b1-4)GlcNAc
Procedure, shortened: as §1

[9] = target: GlcNAc(b1-2)Man(a1-3)[GlcNAc(b1-4)][GlcNAc(b1-2)Man(a1-6)]Man(b1-4)GlcNAc(b1-4)[Fuc(a1-6)]GlcNAc
Procedure, shortened: as §1

[10] = target: GlcNAc(b1-3)Gal(b1-4)Glc
Procedure, shortened: as §1

[11] = target: GlcNAc(b1-3)Gal(b1-4)GlcNAc(b1-3)Gal(b1-4)GlcNAc(b1-2)[GlcNAc(b1-3)Gal(b1-4)GlcNAc(b1-3)Gal(b1-4)GlcNAc(b1-6)]Man(a1-6)[GlcNAc(b1-3)Gal(b1-4)GlcNAc(b1-3)Gal(b1-4)GlcNAc(b1-2)Man(a1-3)]Man(b1-4)GlcNAc(b1-4)[Fuc(a1-6)]GlcNAc
Procedure, shortened: as §1

[12] = target: GlcNAc(b1-3)Gal(b1-4)GlcNAc(b1-3)Gal(b1-4)GlcNAc(b1-3)Gal(b1-4)GlcNAc(b1-2)Man(a1-3)[GlcNAc(b1-3)Gal(b1-4)GlcNAc(b1-3)Gal(b1-4)GlcNAc(b1-3)Gal(b1-4)GlcNAc(b1-2)Man(a1-6)]Man(b1-4)GlcNAc(b1-4)[Fuc(a1-6)]GlcNAc
Procedure, shortened: as §1

[13] = target: GlcNAc(b1-3)Gal(b1-4)GlcNAc(b1-3)Gal(b1-4)GlcNAc(b1-3)Gal(b1-4)GlcNAc(b1-3)Gal(b1-4)GlcNAc(b1-2)[GlcNAc(b1-3)Gal(b1-4)GlcNAc(b1-3)Gal(b1-4)GlcNAc(b1-3)Gal(b1-4)GlcNAc(b1-3)Gal(b1-4)GlcNAc(b1-6)]Man(a1-6)[GlcNAc(b1-3)Gal(b1-4)GlcNAc(b1-3)Gal(b1-4)GlcNAc(b1-3)Gal(b1-4)GlcNAc(b1-3)Gal(b1-4)GlcNAc(b1-2)Man(a1-3)]Man(b1-4)GlcNAc(b1-4)[Fuc(a1-6)]GlcNAc
Procedure, shortened: as §1

[14] = target: GlcNAc(b1-3)Gal(b1-4)GlcNAc(b1-3)[GlcNAc(b1-3)Gal(b1-4)GlcNAc(b1-3)]GalNAc
Procedure, shortened: as §1

[15] = target: GlcNAc(b1-3)Man
Procedure, shortened: as §1

[16] = target: GlcNAc(b1-3)[GlcNAc(b1-4)][GlcNAc(b1-6)]GlcNAc
Procedure, shortened: as §1

[17] = target: GlcNAc(b1-3)[GlcNAc(b1-6)]GalNAc
Procedure, shortened: as §1

[18] = target: Kdn(a2-3)Gal(b1-3)GlcNAc
Procedure, shortened: as §1

[19] = target: Man(a1-2)Man(a1-2)Man(a1-6)[Man(a1-3)]Man
Procedure, shortened: as §1

[20] = target: Man(a1-2)Man(a1-3)Man
Procedure, shortened: as §1

[21] = target: Neu5Ac(a2-3)Gal(b1-3)GalNAc(b1-4)Gal(b1-4)Glc
Procedure, shortened: as §1

[22] = target: Neu5Ac(a2-3)Gal(b1-3)GlcNAc
Procedure, shortened: as §1

[23] = target: Neu5Ac(a2-3)Gal(b1-3)[Fuc(a1-4)]GlcNAc(b1-3)Gal(b1-4)[Fuc(a1-3)]GlcNAc
Procedure, shortened: as §1

[24] = target: Neu5Ac(a2-3)Gal(b1-3)[GlcNAc(b1-6)]GalNAc
Procedure, shortened: as §1

[25] = target: Neu5Ac(a2-3)Gal(b1-4)GlcNAc(b1-2)[Neu5Ac(a2-3)Gal(b1-4)GlcNAc(b1-4)]Man(a1-3)[GlcNAc(b1-4)][Neu5Ac(a2-3)Gal(b1-4)GlcNAc(b1-4)Man(a1-6)]Man(b1-4)GlcNAc(b1-4)GlcNAc
Procedure, shortened: as §1

[26] = target: Neu5Ac(a2-3)Gal(b1-4)GlcNAc(b1-2)[Neu5Ac(a2-3)Gal(b1-4)GlcNAc(b1-6)]Man(a1-6)[Neu5Ac(a2-3)Gal(b1-4)GlcNAc(b1-2)Man(a1-3)][GlcNAc(b1-4)]Man(b1-4)GlcNAc(b1-4)GlcNAc
Procedure, shortened: as §1

[27] = target: Neu5Ac(a2-3)Gal(b1-4)GlcNAc(b1-6)[Gal(b1-3)]GalNAc
Procedure, shortened: as §1

[28] = target: Neu5Ac(a2-6)Gal(b1-4)GlcNAc(b1-2)Man(a1-3)[GlcNAc(b1-2)Man(a1-6)]Man(b1-4)GlcNAc(b1-4)GlcNAc
Procedure, shortened: as §1

[29] = target: Neu5Ac(a2-6)Gal(b1-4)GlcNAc(b1-3)Gal(b1-4)GlcNAc(b1-2)Man(a1-3)[Neu5Ac(a2-6)Gal(b1-4)GlcNAc(b1-3)Gal(b1-4)GlcNAc(b1-2)Man(a1-6)]GalNAc
Procedure, shortened: as §1

[30] = target: Neu5Ac(a2-6)Gal(b1-4)GlcNAc(b1-6)[Gal(b1-3)]GalNAc
Procedure, shortened: as §1

[31] = target: Neu5Gc(a2-3)Gal(b1-4)Glc
Procedure, shortened: as §1

[32] = target: Neu5Gc(a2-3)Gal(b1-4)[Fuc(a1-3)]GlcNAc
Procedure, shortened: as §1

B1: AAL (Agrocybe aegerita), Q6WY08 (protein)
chain: MQGVNIYNISAGTSVDLAAPVTTGDIVTFFSSALNLNAGAGNPNNTTLNLFAENGAYLLHIAHRLQENVIIFNSRQPDGPWLVEQRVSDVANQFAGIDGKAMVTVFDHGDKYQVVINEKTVIQYTKQISGLTLSLSYNATEETSIFSTVVEAVTYTGLALEHHHHHH
glycan array binding signal (z-score) [1]: -0.366
glycan array binding signal (z-score) [2]: -0.569
glycan array binding signal (z-score) [3]: -0.08
glycan array binding signal (z-score) [4]: -0.408
glycan array binding signal (z-score) [5]: 0.43
glycan array binding signal (z-score) [6]: 14.9
glycan array binding signal (z-score) [7]: 12.7
glycan array binding signal (z-score) [8]: -0.067
glycan array binding signal (z-score) [9]: -0.109
glycan array binding signal (z-score) [10]: 1.42
glycan array binding signal (z-score) [11]: 0.909
glycan array binding signal (z-score) [12]: 0.906
glycan array binding signal (z-score) [13]: 0.818
glycan array binding signal (z-score) [14]: 0.58
glycan array binding signal (z-score) [15]: -0.511
glycan array binding signal (z-score) [16]: -0.568
glycan array binding signal (z-score) [17]: -0.374
glycan array binding signal (z-score) [18]: -0.066
glycan array binding signal (z-score) [19]: -0.576
glycan array binding signal (z-score) [20]: -0.172
glycan array binding signal (z-score) [21]: 0.045
glycan array binding signal (z-score) [22]: -0.26
glycan array binding signal (z-score) [23]: -0.137
glycan array binding signal (z-score) [24]: 0.214
glycan array binding signal (z-score) [25]: -0.283
glycan array binding signal (z-score) [26]: 1.54
glycan array binding signal (z-score) [27]: 0.404
glycan array binding signal (z-score) [28]: -0.73
glycan array binding signal (z-score) [29]: -0.58
glycan array binding signal (z-score) [30]: 0.137
glycan array binding signal (z-score) [31]: 1.34
glycan array binding signal (z-score) [32]: 0.023
